# Reference: PubChem BioAssay (NCI)
# Compounds without any hit were thinned out: in the full panel of roughly 79,000, 15% have a hit. Values without a mark were called inactive. No stated cut-off is given here; in the data, active means growth inhibition above about 70%; inactive means the rest.
# Assay: NCI Yeast Anticancer Drug Screen. Data for the bub3 strain (AID 167)
# Conditions: S. cerevisiae bub3 mutant strain, at 50.0 µM, active compounds read high
# Procedure: Growth inhibition of yeast strains with defined genetic alterations is measured as a screen for potential anti-cancer activity. Selected strains with alterations in DNA damage repair or cell cycle control were exposed to compounds and growth inhibition was measured relative to vehicle treated controls. The strain used in this assay is bub3
row,Compound,growth inhibition [%]
1,COC1=C(OC)C(=O)C(SC/C=C(\C)CCCC(C)CCCC(C)CCCC(C)C)=CC1=O (stereo not given),-52.6
2,C1C[S+]2CC[S+]1CC2,19.2
3,O=C(CCCl)OCCOc1ccccc1,-18.5
4,NCCCN1CCCC1=O,-23.3
5,Cn1/c(=N\N=C\c2ccccc2OCCO)sc2ccccc21,26.4
6,O=C(c1cccc(C(=O)c2ccc3c4c(cccc24)C(=O)N(c2ccccc2)C3=O)c1)c1ccc2c3c(cccc13)C(=O)N(c1ccccc1)C2=O,-25.4
7,OC(CCN1CCCCC1)(c1ccccc1)c1ccccc1,-20.2
8,NC(=O)OCCO,-2.35
9,CC(C)(C)CC1(C)NC(=O)NC1=O (stereo not given),7.25
10,Cc1ccc(NCN2C(=O)c3ccccc3C2=O)c(C)n1,7
11,S=c1nc2[nH]c3ccccc3c2n[nH]1,-8.95
12,CCN(C(C)=O)c1ccc([N+](=O)[O-])cc1,3.05
13,O=[n+]1ccn([O-])c2ccccc21,-8.1
14,Clc1cccc(Cl)c1C1CSc2ccccc2N=C1c1ccccc1 (stereo not given),-0.9
15,COc1ccc(C)cc1NC(=O)SC(C)C,18.4
16,O=S(=O)(O)c1ccc(O)c(C2CCCCC2)c1,-12.2
17,Cc1cc2c(C(C)C)c(O)c(O)c(C=Nc3ccccc3[N+](=O)[O-])c2c(O)c1-c1c(C)cc2c(C(C)C)c(O)c(O)c(C=Nc3ccccc3[N+](=O)[O-])c2c1O,-17.4
18,CC(=O)O[C@H]1CC[C@]2(C)C3=C(C(=O)C[C@H]2C1(C)C)[C@]1(C)CC[C@H]([C@H](C)CCC(=O)O)[C@@]1(C)CC3=O,2.05
19,C/C(Cc1ccccc1)=N\O,-7.95
20,Cc1ccc(O)c(N)c1,-9.6

row,Compound,growth inhibition [%]
1,CN=S(=O)(OCCCCCOS(=O)(=NC)c1ccc(C)cc1)c1ccc(C)cc1 (stereo not given),-41.3
2,CC(C)C(C)(C)C(=O)C(C)(C)C(C)(C)C,2.6
3,Nc1nc2nnc(-c3ccccc3)c(-c3ccccc3)n2n1,9.65
4,COC1OC(COC(C)=O)C(OC(C)=O)C(OC(C)=O)C1OC(C)=O (stereo not given),2.05
5,COc1cc(C(=O)O)c(O)c(C(C)(C)C)c1,5.4
6,O=Cc1ccc(F)cc1,-10.6
7,Cc1cc(=O)n(Nc2ccccc2)c(O)c1C#N,5.6
8,Nc1ncnc2c1ncn2C1OC(CO)C2OC21 (stereo not given),-5.95
9,CCOC(=O)/C(O)=C(\C=N\C(=S)Nc1ccc(Cl)c(Cl)c1)C(=O)OCC,49.5
10,COc1ccc(Nc2cc(Cl)ccc2C(=O)O)cn1,5.3
11,O=C(Nc1ccc([N+](=O)[O-])cc1)C(=O)Nc1ccc([N+](=O)[O-])cc1,3.1
12,CCCCCCCCCCC(=O)CCCCCCCCCC,7.6
13,NC(=O)NCCO,-6.05
14,Cc1cc(NC(=O)c2ccccc2)c(Cl)cc1N,-21
15,C[n+]1cc2cc3c(cc2c2ccccc21)OCO3,26.9
16,CCOC(=O)c1c(C)[nH]c(C)c1C=O,52.5
17,CC1CCC(C)(C)c2ccccc21 (stereo not given),-7.75
18,NC(=O)N1CCOCC1,-14.3
19,O=C(O)Cc1ccc(Cl)cc1,-25.2
20,CC1(C)CCC(C)(C)NC(=S)N1,13.5
